The source of these data is publication PMC7826789 (International Journal of Molecular Sciences, 2021).

Test systems include ABL1-nonphosphorylated; ABL1-phosphorylated; ABL2; ACVR1B; ACVR1; ACVR2A; ACVR2B; ACVRL1; ADCK4; AKT1; AKT2; AKT3; ALK(C1156Y); ALK(L1196M); ALK.
Common to all, as to settings: Compound Concentration (nM):1000
In test [1] the test system is ABL1(Q252H)-phosphorylated.
Test [2] has as its system ABL1(T315I)-nonphosphorylated.
The test system of test [3] is ABL1(T315I)-phosphorylated.
Test [4] relates to ABL1(Y253F)-phosphorylated.
The test system of the next test is T1, ADCK3.
T1 construct: gene CABC1
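Further: KINOMEscan scanMAX binding as percent activity remaining versus control; lower means stronger binding.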

`CCS(=O)(=O)c1ccc(OC)c(Nc2ncc(-c3cccc(F)c3)o2)c1` [GW621970X]: the “Percent Control” value in test [1] is 4.9%; in [2], 100%; in test [3], 91%; in test [4] it was 7.1%; in the test with ABL1-nonphosphorylated, 20%; with ABL1-phosphorylated it was 9.9%. Besides, the “Percent Control” value in the test on ABL2 turned out to be 33%; in the test with ACVR1B it was 100%; with ACVR1 it was 18%; in the test on ACVR2A, 100%; in the test with ACVR2B it was 100%; in the test with ACVRL1, 49%. Further, the “Percent Control” value in the test with ADCK3 is 100%; in the test with ADCK4, 100%; in the test on AKT1 it was 100%; with AKT2 it was 100%; in the test on AKT3, 100%; in the test with ALK(C1156Y), 88%. Besides, the “Percent Control” value is 97% in the test with ALK(L1196M) and 73% in the test on ALK.

Turning to `Cl.O=C(Nc1ccc(Oc2ccc3[nH]c(NC(=O)c4ccco4)nc3c2)cc1)Nc1cc(C(F)(F)F)ccc1F` [GW683134A], the “Percent Control” value in [1] is listed as 58%; in test [2] it was 6.2%; in [3], 9.2%; in test [4], 17%; in the test with ABL1-nonphosphorylated, 7.9%; in the test with ABL1-phosphorylated it was 21%. Besides, the “Percent Control” value with ABL2 came out at 3.2%; in the test on ACVR1B, 82%; in the test with ACVR1, 100%; in the test on ACVR2A, 100%; with ACVR2B, 100%; in the test with ACVRL1, 76%. The “Percent Control” value is 100% with ADCK3; 100% with ADCK4; 100% in the test on AKT1; 100% in the test with AKT2; 100% in the test on AKT3; 92% in the test on ALK(C1156Y). In addition, the “Percent Control” value in the test on ALK(L1196M) was found to be 92%; in the test with ALK, 88%.

Regarding `COc1ccc2[nH]c3c4[nH]c5ccc(OC)cc5c4c4c(c3c2c1)C(=O)NC4=O` [GW296115X], the “Percent Control” value in test [1] was 36%; in test [2], 44%; in test [3] it was 94%; in test [4], 53%; in the test on ABL1-nonphosphorylated it was 58%; in the test on ABL1-phosphorylated it was 57%. For the same compound, the “Percent Control” value in the test on ABL2 worked out at 82%; with ACVR1B, 100%; in the test with ACVR1, 77%; in the test with ACVR2A, 58%; in the test on ACVR2B, 44%; with ACVRL1, 100%. The “Percent Control” value in the test on ADCK3 is 100%; with ADCK4, 75%; in the test with AKT1, 72%; with AKT2 it was 84%; in the test with AKT3, 98%; in the test on ALK(C1156Y), 25%. For the same compound, the entries for the “Percent Control” value in the test with ALK(L1196M) and in the test with ALK were 70% and 55%, respectively.

Take `COc1cc2ncn(-c3cc(O[C@H](C)c4ccccc4Cl)c(C(N)=O)s3)c2cc1OC` [GSK237701A]: the “Percent Control” value is 76% in test [1]; 51% in test [2]; 39% in [3]; 83% in [4]; 59% in the test with ABL1-nonphosphorylated; 81% in the test with ABL1-phosphorylated. Moreover, the “Percent Control” value was determined as 73% with ABL2; 100% in the test with ACVR1B; 100% with ACVR1; 100% in the test with ACVR2A; 100% in the test on ACVR2B; 100% in the test with ACVRL1. The “Percent Control” value in the test on ADCK3 was 100%; in the test on ADCK4 it was 83%; in the test on AKT1, 100%; with AKT2, 88%; in the test on AKT3, 100%; with ALK(C1156Y) it was 100%. The “Percent Control” value with ALK(L1196M) is recorded as 94%; in the test on ALK, 79%.

Regarding `COc1cccc(-n2ncc3c(N/N=C/c4ccncc4)ncnc32)c1` [GW784752X], the “Percent Control” value in test [1] came out at 1.7%; in test [2], 59%; in test [3], 27%; in test [4] it was 1.6%; with ABL1-nonphosphorylated, 7%; in the test with ABL1-phosphorylated it was 1.8%. The “Percent Control” value with ABL2 was determined as 54%; with ACVR1B, 54%; with ACVR1, 5.4%; with ACVR2A it was 81%; in the test with ACVR2B, 81%; in the test with ACVRL1 it was 3.7%. The “Percent Control” value in the test on ADCK3 is 100%; in the test with ADCK4 it was 31%; in the test on AKT1 it was 100%; with AKT2 it was 100%; in the test on AKT3, 100%; in the test with ALK(C1156Y), 95%. In addition, the figures for the “Percent Control” value with ALK(L1196M) and in the test with ALK were 91% and 87%, respectively.

With `NS(=O)(=O)c1ccc(N/N=C2\C(=O)Nc3ccc(Cl)cc32)cc1` [GW280670X], the “Percent Control” value in test [1] is on record as 100%; in test [2], 100%; in [3], 100%; in [4], 100%; in the test with ABL1-nonphosphorylated it was 93%; with ABL1-phosphorylated, 100%. Moreover, the “Percent Control” value with ABL2, in the test on ACVR1B, in the test with ACVR1, in the test on ACVR2A, in the test with ACVR2B and in the test with ACVRL1 was 100% throughout. For the same compound, the “Percent Control” value in the test with ADCK3, in the test with ADCK4, with AKT1, with AKT2, with AKT3 and in the test with ALK(C1156Y) was 100% throughout. The “Percent Control” value with ALK(L1196M) and in the test on ALK was 100% each time.

Consider `Cl.O=C(O[C@H]1CN[C@H](C#Cc2cc3ncnc(Nc4ccc5c(cnn5Cc5ccccc5)c4)c3s2)C1)N1CCOCC1` [GSK200398A], for which the “Percent Control” value in [1] was found to be 80%; in test [2], 100%; in test [3] it was 100%; in test [4] it was 78%; in the test on ABL1-nonphosphorylated, 84%; with ABL1-phosphorylated, 76%. In addition, the “Percent Control” value in the test on ABL2 came to 100%; with ACVR1B, 100%; in the test with ACVR1, 100%; with ACVR2A, 100%; in the test with ACVR2B, 100%; with ACVRL1, 82%. Further, the “Percent Control” value with ADCK3 was 100%; with ADCK4 it was 100%; in the test with AKT1, 92%; in the test with AKT2 it was 100%; with AKT3 it was 100%; with ALK(C1156Y) it was 94%. The “Percent Control” value in the test on ALK(L1196M) stood at 88%; with ALK, 100%.

With `NS(=O)(=O)c1ccc(N/N=C2\C(=O)Nc3ccc(C(=O)NCCc4c[nH]cn4)cc32)cc1` [GW300660X], the “Percent Control” value in test [1] worked out at 100%; in [2], 100%; in test [3] it was 86%; in [4], 100%; with ABL1-nonphosphorylated it was 100%; in the test with ABL1-phosphorylated, 91%. Moreover, the “Percent Control” value in the test on ABL2, with ACVR1B, with ACVR1, in the test on ACVR2A, with ACVR2B and in the test on ACVRL1 was 100% throughout. The “Percent Control” value with ADCK3 is 100%; with ADCK4 it was 100%; in the test on AKT1 it was 100%; with AKT2, 100%; in the test on AKT3, 100%; with ALK(C1156Y), 92%. The “Percent Control” value in the test with ALK(L1196M) came out at 91%; in the test on ALK it was 100%.

Regarding `O=C(Nc1n[nH]c2nc(-c3ccc(O)cc3)c(Br)cc12)C1CC1` [SB-725317], the “Percent Control” value in test [1] came to 37%; in test [2], 16%; in test [3] it was 12%; in test [4], 48%; in the test on ABL1-nonphosphorylated, 22%; in the test on ABL1-phosphorylated it was 31%. The “Percent Control” value with ABL2 was determined as 100%; in the test with ACVR1B, 100%; with ACVR1, 72%; with ACVR2A, 75%; in the test with ACVR2B, 79%; in the test on ACVRL1 it was 65%. In addition, the “Percent Control” value in the test with ADCK3 was 100%; with ADCK4 it was 100%; in the test with AKT1, 100%; in the test with AKT2, 100%; with AKT3 it was 85%; in the test on ALK(C1156Y), 54%. Further, the results for the “Percent Control” value in the test on ALK(L1196M) and in the test with ALK were 87% and 75%, respectively.

`Cl.O=S1CCN(Cc2ccc(-c3ccc4ncnc(Nc5ccc(OCc6ccccc6)c(F)c5)c4c3)o2)CC1` [GW576924A]: the “Percent Control” value in [1] came out at 100%; in [2], 100%; in test [3] it was 100%; in test [4], 100%; with ABL1-nonphosphorylated, 100%; with ABL1-phosphorylated, 89%. Also, the “Percent Control” value was 100% in the test with ABL2; 100% in the test on ACVR1B; 100% with ACVR1; 100% with ACVR2A; 100% with ACVR2B; 94% in the test on ACVRL1. Also, the “Percent Control” value in the test with ADCK3, with ADCK4, in the test on AKT1, with AKT2, in the test with AKT3 and in the test on ALK(C1156Y) was 100% throughout. For the same compound, the “Percent Control” value in the test with ALK(L1196M) and with ALK was 100% in each case.
